Out of some 400,000 compounds screened, about 3,700 (0.93%) were called active. About 3% were inconclusive and are not listed. For the sample, actives were picked, then their nearest neighbours and some compounds at random. Where a structure was tested more than once in an assay, its records may differ in their call. Values without a mark were called inactive. Calls follow the shape of the dose curve; as a rule, active = well fitted inhibition curve with a large enough effect; inconclusive = small, poorly fitted or top-dose-only effect, or another doubt; inactive = no such curve, though single readings can be large or run the other way.
% is scaled to controls: 0 for no effect and ±100 for the full control effect; potency is read from the fitted curve at half-maximal effect.

Sequence of Vitamin D3 receptor (Homo sapiens) (P11473 whole entry, looked up): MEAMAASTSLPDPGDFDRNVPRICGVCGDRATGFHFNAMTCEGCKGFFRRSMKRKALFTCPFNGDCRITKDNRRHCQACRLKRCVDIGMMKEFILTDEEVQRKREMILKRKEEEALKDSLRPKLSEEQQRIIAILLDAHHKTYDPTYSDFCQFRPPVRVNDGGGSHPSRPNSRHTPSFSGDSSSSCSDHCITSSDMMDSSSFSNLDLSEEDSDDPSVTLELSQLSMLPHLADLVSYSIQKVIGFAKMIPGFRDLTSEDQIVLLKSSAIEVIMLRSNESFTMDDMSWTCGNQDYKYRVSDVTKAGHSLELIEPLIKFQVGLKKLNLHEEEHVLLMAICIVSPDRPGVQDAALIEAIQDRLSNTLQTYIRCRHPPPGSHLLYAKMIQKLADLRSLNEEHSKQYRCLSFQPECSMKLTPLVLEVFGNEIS

The target of the assay is Vitamin D3 receptor (Homo sapiens) (UniProt P11473). As to the kind of experiment: Inhibitors of the vitamin D receptor (VDR): qHTS. The conditions noted are these: VDR-SRC2-3 peptide fluorescence polarization, 2 h; max response, negative = inhibition: stronger effect = lower value. The text has this:
The vitamin D receptor (VDR) is a ligand-activated transcription factor and is partially responsible for the regulation of the endocrine system. This includes the transcriptional regulation of genes involved in the production of the parathyroid hormone (PTH) and the regulation of the blood calcium level. High levels of PHT can cause hypercalcemia in the case of primary and tertiary hyperparathyroidism. The VDR-mediated gene regulation, activated by its ligand 1,25-dihydroxyvitamin D3 (1,25-(OH)2D3), is governed by the recruitment of coactivators. Our hypothesis is that small molecules, with the ability to inhibit the interaction between VDR and certain coactivators, are able to selectively modulate VDR-mediated transcription. Our long term objective is the application these VDR-coactivator inhibitors to study the role of VDR-coactivator binding for specific VDR regulated genes. Ultimately, these molecules can be developed into new treatments for hypercalcemic hyperparathyroidism. No small molecule or non-peptide inhibitors are known for the VDR-coactivator interaction.
In a collaboration between the University of Wisconsin, Milwaukee and the NIH Chemical Genomics Center (NCGC) a HTS-compatible enzymatic assay was developed. The assay uses fluorescence polarization as its read-out to measure the inhibition between VDR and coregulator peptide SRC2-3 exerted by small molecules. This assay was used to screen the NIH Molecular Libraries Small Molecule Repository (MLSMR).
NIH Chemical Genomics Center [NCGC]
NIH Molecular Libraries Probe Centers Network [MLPCN]
Assay Submitter (PI): Alexander Arnold, University of Wilwaukee
Both solutions are kept at 4 deg C and protected from light and dispensed using a Kalypsys dispenser. Then 23nl of compounds and controls are added with Kalypsys pintool. […] Plate is centrifuged at 1000 RPM for 15 seconds to remove any residual bubbles. The plate is then incubate at ambient room temperature for 2 hours.
In general terms: In qHTS, concentration-response curves come from the screen itself.
Turning to `C=CC(C1=CC(=O)C=CC1=O)c1ccc(O)cc1` (configuration not stated), the Potency was 39.8 µM (active).

As to `Cc1ccc(-c2noc(-c3nnn(-c4cccc(C(F)(F)F)c4)c3N)n2)cc1`, the max response, negative = inhibition was 7.83%.

Regarding `CCOC(=O)c1c(NC(=O)c2ccc(S(=O)(=O)N(CC)CC)cc2)sc2c1CCCCC2`, the max response, negative = inhibition was -15.3%.

On to `COCCNC(=O)Nc1ccc2nc(-c3ccco3)c(-c3ccco3)nc2c1`, for which the Potency was 79.4 µM (active).

As for `CCc1ccc(NC(=O)CN2CCSc3ccc(S(=O)(=O)N4CCCC4)cc32)cc1`, the max response, negative = inhibition is 9.86%.

For `O=C(C1CCCN(S(=O)(=O)c2cccc3nonc23)C1)N1CCN(c2ccccc2F)CC1` (configuration not stated), the max response, negative = inhibition was -15.4%.

With `COc1ccc(CCn2cc3c(c2-c2ccc(Br)cc2)c(=O)n(C)c(=O)n3C)cc1OC`, the max response, negative = inhibition is -7.8%.

On to `COc1ccccc1NC(=O)/C=C/C(N)=O`, for which the max response, negative = inhibition was 1.2%.

As for `CC(C)[C@@H](NC(=O)OC(C)(C)C)C(=O)NCC1CCC(C(=O)N[C@@H](Cc2ccccc2)C(=O)O)CC1` (some centres not stated), the max response, negative = inhibition was -5.18%.

For the molecule `CCOC(=O)c1ccc(-c2ccc(/C=C(\C#N)C(=O)Nc3ccc(OCC)cc3)o2)cc1`, the max response, negative = inhibition is -4.51%.

On to `CCOCCCNC(=O)c1cn(CC)c2ccc(S(=O)(=O)N3CCc4ccccc4C3)cc2c1=O`, for which the max response, negative = inhibition is -6.66%.

Turning to `Cc1c2cnn(-c3ccccc3)c(=O)c2c(C)n1C(C)C(=O)Nc1ccc(Br)cc1F` (configuration not stated), the max response, negative = inhibition is 11.8%.

`CCN1CCN(c2cc(C)c3cc(NC(=O)c4cc(Cl)ccc4OC)ccc3n2)CC1`: the max response, negative = inhibition was -8.13%.

In the case of `O=C(c1cccnc1)N(Cc1ccccc1)C(=O)c1cccnc1`, the max response, negative = inhibition is -6.19%.

Consider `CCOc1ccc(NC(=O)c2c(NC(=O)Cc3ccccc3)sc3c2CCC(C)C3)cc1` (configuration not stated), for which the Potency was 79.4 µM (active).

Consider `CNS(=O)(=O)c1cccc(C(=O)NCC2CCCCC2)c1`, for which the max response, negative = inhibition is 12.7%.

On to `Nc1ccccc1SC(C[N+](=O)[O-])c1ccccc1` (configuration not stated), for which the Potency is 3.55 µM (active).

Regarding `COc1cc(C(=O)N2CCC(c3ccncc3)CC2)cc(OC)c1OC`, the max response, negative = inhibition is 6.52%.

Turning to `O=Cc1cn(-c2ccccc2)nc1-c1ccccn1`, the max response, negative = inhibition is 0.792%.

As for `COc1ccc(CNC(=O)COCc2cc(-c3cccs3)on2)cc1OC`, the max response, negative = inhibition is 16.9%.

For `O=C(NCC1CC1)C1(C(F)(F)F)C/C(=C\CCO)CCCO1` (configuration not stated), the max response, negative = inhibition is -6.83%.

With `COc1ccc(CNC(=O)C2=Cc3cccc(OC)c3OC2)cc1OC`, the max response, negative = inhibition is -2.19%.

Take `C[C@@H](NC(=O)OC(C)(C)C)c1nnc(S(=O)(=O)Cc2ccccc2)o1`: the Potency was 28.2 µM (active).

As for `COc1cc(/C=N/N2CCN(c3ccccc3)CC2)ccc1OC(C)=O`, the max response, negative = inhibition was -1.69%.

`Cc1ccc(NC(=O)CN2CCC(C(N)=O)CC2)cc1[N+](=O)[O-]`: the max response, negative = inhibition is -4.1%.

For the molecule `CC(C)Cn1c(=O)c2ccccc2n2c(-c3cccc(Cl)c3)nnc12`, the max response, negative = inhibition is 21.6%.

For `N#Cc1c(-c2ccccc2)nc(SCc2cccc(C(F)(F)F)c2)[nH]c1=O`, the Potency is 79.4 µM (active).

Turning to `CCC(=O)Nc1ccc2nc(SCC(=O)N3CCc4ccccc43)sc2c1`, the max response, negative = inhibition was 13%.

As to `O=C(COC(=O)Cc1ccc(F)cc1)Nc1cc(S(=O)(=O)N2CCOCC2)ccc1N1CCCC1`, the max response, negative = inhibition is 2.6%.

Regarding `COc1ccc(-c2cc(=O)oc3cc(OCC(=O)N[C@@H](Cc4c[nH]c5ccccc45)C(=O)O)ccc23)cc1`, the max response, negative = inhibition is -24.6%.

For `Cc1ccn2c(Nc3ccc4c(c3)OCCO4)c(-c3ccc(C)s3)nc2c1`, the max response, negative = inhibition was -0.614%.

As for `Cc1cc(C(=O)NNS(=O)(=O)c2ccccc2C(F)(F)F)nn1C(C)(C)C`, the max response, negative = inhibition was 3.25%.

In the case of `Cc1cc(C)c(NC(=O)CN2C(=O)c3cccnc3Oc3ccc(Cl)cc32)c(C)c1`, the max response, negative = inhibition is 7.84%.

`COC(=O)c1cccc(N2C(=O)C3C4C=CC(CC4)C3C2=O)c1` (configuration not stated): the max response, negative = inhibition is 12.5%.

For `CC(C)Oc1ccc(NC(=O)c2cc3ccccc3o2)cc1`, the max response, negative = inhibition was 10.8%.

As to `COc1ccc2ncc3c(-c4ccc(C)c(C)c4)nn(CC(=O)NC4CCCC4)c3c2c1`, the max response, negative = inhibition is 5.23%.

As for `O=C(c1cc(-c2ccc(F)cc2)on1)N1CCN(c2ccc(F)cc2)CC1`, the Potency is 70.8 µM (active) and the max response, negative = inhibition is -26.1%.

Regarding `CC(C)NC(=O)N1CC[C@@]2(CCCN(C(=O)c3ccco3)C2)C1`, the max response, negative = inhibition was -6.63%.

For `C=CCNC(=O)c1ccc2nc(-c3ccco3)c(-c3ccco3)nc2c1`, the max response, negative = inhibition is -28.3%.

With `Cc1cc(C)nc(NC(=O)/C=C/c2ccc(Cl)cc2)n1`, the max response, negative = inhibition is -4.04%.

As for `COc1cccc(C(=O)NCCS(=O)(=O)NCC2CCCO2)c1` (configuration not stated), the max response, negative = inhibition was -19.7%.

In the case of `COc1cc(C(=O)Nc2ccc(OCc3cc(=O)n4ccc(C)cc4n3)cc2)cc(OC)c1OC`, the max response, negative = inhibition is 15.3%.

On to `O=C(/C=C/c1ccccc1)c1ccccc1O`, for which the Potency is 17.8 µM (active).

As for `COc1cc(-c2cc3n(C)c(C)c(CCC(=O)Nc4ccc(F)cc4)c(=O)n3n2)cc(OC)c1OC`, the max response, negative = inhibition is -2.64%.

Take `O=C(CSc1nnc(-c2ccccc2F)o1)Nc1cccc(C(F)(F)F)c1`: the max response, negative = inhibition was -10.5%.

Turning to `CCOC(=O)c1ccc(NC2=CC(c3ccc(OCC)cc3)N(c3ccc(C(=O)OCC)cc3)C2=O)cc1` (configuration not stated), the Potency was 28.2 µM (active).

With `Cc1ccc(NC(=S)NCCc2ccc(Cl)cc2)c(C)c1`, the max response, negative = inhibition was 2.39%.

As to `CCOc1cc(-c2nnc(SCC(=O)NC3CCCCC3)nc2-c2ccc(OC)c(OCC)c2)ccc1OC`, the max response, negative = inhibition is 15.8%.

As to `CCOC(OCC)OCC`, the max response, negative = inhibition was -7.21%.

With `CN(C)c1nccc(NCc2ccccc2)c1C#N`, the max response, negative = inhibition was 28.6%.

As to `CCC(=O)N1N=C(c2ccc(OC)cc2)CC1c1cn(-c2ccccc2)nc1-c1cccs1` (configuration not stated), the max response, negative = inhibition was -4.57%.

Regarding `CN(c1ccccc1)S(=O)(=O)c1cc(C(=O)Nc2nc3ccccc3[nH]2)ccc1Cl`, the max response, negative = inhibition was 22.7%.

On to `CC1CC(C)CN(c2oc(-c3ccc(OCc4ccc(Cl)cc4)cc3)nc2C#N)C1` (configuration not stated), for which the max response, negative = inhibition was -6.19%.

On to `O=C(NNC1CC(=O)N(c2cccc(Cl)c2)C1=O)c1cccnc1` (configuration not stated), for which the max response, negative = inhibition is 4.73%.

`COc1cc(C(=O)NCCS(=O)(=O)N2CCN(c3ccccc3)CC2)cc(OC)c1OC`: the max response, negative = inhibition is 22.4%.

On to `O=C(O)[C@@H](S)[C@H](S)C(=O)O`, for which the Potency was 17.8 µM (active).

The values are drawn from PubChem BioAssay AID504847 (National Center for Advancing Translational Sciences (NCATS), 2011).
